Sampled rows, rich in hits. Any-hit rate of the full collection: about 17%.
HepG2 tox-1: qHTS for Inhibitors of TGF-b: Cytotox Counterscreen; HepG2 CAGA-GFP viability, ATP luminescence, 18 h; Potency, µM (top dose mostly 46.1 µM), for inactives: top-dose activity change, negative = cytotoxicity, hits mostly cytotoxic; 410,000 compounds, 0.76% hits; AID 588856, 2011
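CellTiter-Glo luminescence gave cytotoxicity after 18 hours at 37 degrees C. The cells were HepG2 CAGA-GFP in 1% FBS DMEM, stimulated with 500 pg/mL TGF-beta after compound addition. %Activity was normalised to no-cell wells (complete cell-killing) and DMSO (no toxicity), and curves were fitted and classified.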
TGFb inhibitor: qHTS for Inhibitors of TGF-b | HepG2 CAGA-GFP TGF-b/SMAD3 reporter, GFP fluorescence, 18 h; TGF-beta stimulated, 500 pg/mL final | Potency, µM (top dose mostly 46.1 µM), without a hit: at the highest dose activity, negative = inhibition, most hits filed as inhibitors | 410,000 compounds, 1.2% hits; also: % is scaled to controls: 0 for no effect and ±100 for the full control effect; nearly all actives have a fitted effect of over 65% in size
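Read-out: total well GFP (ex488/em500-530) summed from mean per-cell fluorescence. Cells: HEPG2 CAGA-GFP, 1% FBS DMEM, 18 h at 37 degrees C with 500 pg/mL final TGF-beta. Unstimulated wells served as the full-inhibition control; stimulated DMSO wells = 0%.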
DT40 TDP1 no CPT: qHTS for Inhibitors of human tyrosyl-DNA phosphodiesterase 1 (TDP1): qHTS in cells in absence of CPT | DT40 Tdp1-/- hTDP1 cells, no CPT, ATP luminescence, 48 h | Potency, µM (doses to about 46.2 µM), without a hit: at the top dose activity change, negative = growth inhibition, actives largely listed as inhibitors | 420,000 compounds, 15% hits | AID 686978, 2013; also: % is scaled to controls: 0 for no effect and ±100 for the full control effect; nearly all actives have a fitted effect of over 55% in size
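A cellular qHTS used chicken DT40 cells lacking endogenous Tdp1 but carrying stably transfected human TDP1. Compounds were applied without camptothecin, and cell growth kinetics were judged by ATP-dependent luminescence after ≥48 hr.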
TDP1 cell CPT: qHTS for Inhibitors of human tyrosyl-DNA phosphodiesterase 1 (TDP1): qHTS in cells in presence of CPT. chicken DT40 Tdp1-/-;hTDP1 cells + 20 nM CPT, ATP luminescence, 48 h. Potency, µM (doses to about 46.2 µM), inactives show at the highest dose activity change, negative = growth inhibition, usual class: inhibitors. 420,000 compounds, 12% hits. AID 686979, 2013; also: % is scaled to controls: 0 for no effect and ±100 for the full control effect; nearly all actives have a fitted effect of over 55% in size
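Cell growth measured by CellTiter-Glo luminescence after a minimum 48 h, 37 C compound exposure with 20 nM CPT in Tdp1-knockout DT40 cells stably expressing hTDP1, seeded 400/well; qHTS titration format.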
S2 tox: Viability Counterscreen for Primary qHTS for Inhibitors of ATXN expression | S2 cells (HEK-293 line with an ATXN2-luciferase reporter) viability, CellTiter-Fluor protease fluorescence, 24 h | Potency, µM (titrated, usually from 56.7 µM), usual class: cytotoxic | 400,000 compounds, 0.49% hits | AID 651635, 2014; also: nearly all actives have a fitted effect of over 40% in size
ATXN2 expr inh: Primary qHTS for Inhibitors of ATXN expression; HEK-293 ATXN2-luciferase reporter, luminescence, 24 h; Potency, µM (top dose mostly 57 µM), for inactives: at the top dose activity change, negative = inhibition, usual class: inhibitors; 360,000 compounds, 0.72% hits; also: % is scaled to controls: 0 for no effect and ±100 for the full control effect; nearly all actives have a fitted effect of over 55% in size
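qHTS (up to 57 uM final) was run with 24 h compound exposure of reporter cells at 37 °C. Each well was multiplexed: SteadyGlo luminescence measured ATXN2-luciferase expression after a fluorogenic Gly-Phe-AFC viability readout (25 uM final).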
TGFb confirm: qHTS for Inhibitors of TGF-b: Confirmation of Cherry Picks. shares compounds with TGFb inhibitor. 1,600 compounds, 63% hits. Potency, µM (highest dose often 46.1 µM), inactives show at the top dose activity, negative = inhibition, actives largely listed as inhibitors. HepG2 CAGA-GFP TGF-b reporter, GFP fluorescence, 18 h; cells stimulated with TGF-beta, 500 pg/mL; also: % is scaled to controls: 0 for no effect and ±100 for the full control effect; nearly all actives have a fitted effect of over 65% in size
HepG2 tox-2: qHTS for Inhibitors of TGF-b: Cytotox Counterscreen for Cherry Picks. shares compounds with TGFb inhibitor. AID 720535, 2013. 1,600 compounds, 27% hits. HepG2 CAGA-GFP viability, ATP luminescence, 18 h; cells stimulated with TGF-beta, 500 pg/mL. Potency, µM (series often up to 46.1 µM), inactives show top-dose activity, negative = cytotoxicity, actives largely listed as inhibitors; also: % is scaled to controls: 0 for no effect and ±100 for the full control effect; nearly all actives have a fitted effect of over 70% in size
CCL64 TGFb inh: qHTS for Inhibitors of TGF-b: CCL64 Cells Orthogonal Assay for Cherry Picks; CCL64 CAGA-GFP reporter, TGF-b stimulated, GFP fluorescence, 18 h; 1,600 compounds, 41% hits; shares compounds with TGFb inhibitor; Potency, µM (titrated, usually from 46.1 µM), inactives show top-dose activity, negative = inhibition, actives largely listed as inhibitors; AID 720536, 2013; also: nearly all actives have a fitted effect of over 65% in size
COP TGFb inh: qHTS for Inhibitors of TGF-b: Hit Validation in HepG2 Cells using COP promoter | Potency, µM (titrated, usually from 46.1 µM), without a hit: top-dose activity, negative = inhibition, hits mostly inhibitors | 1,600 compounds, 3% hits | HepG2 COP-GFP TGF-b reporter, GFP fluorescence, 18 h; cells stimulated by added recombinant TGF-beta | shares compounds with TGFb inhibitor; also: nearly all actives have a fitted effect of over 70% in size
Numbers without * were called inactive; i = inactive; ? = inconclusive; . = not tested or not shown; ! = not active in a repeat. Calls follow the shape of the dose curve; as a rule, active = well fitted curve in the direction sought with a large enough effect; inconclusive = small, poorly fitted or top-dose-only effect, or another doubt; inactive = no such curve, though single readings can be large; an effect the other way counts as inactive or inconclusive. Potency is read from the fitted curve at half-maximal effect.

SMILES	HepG2 tox-1	TGFb inhibitor	DT40 TDP1 no CPT	TDP1 cell CPT	S2 tox	ATXN2 expr inh	TGFb confirm	HepG2 tox-2	CCL64 TGFb inh	COP TGFb inh
O=C(Nc1cccc(Cl)c1)Nc1cc(S(=O)(=O)N2CCCCC2)ccc1Cl	2%	10µM*	?	?	?	?	4.1µM*	?	4.6µM*	73%
COc1cc(/C=C/C(=O)c2ccc3c(c2)OCCO3)cc(Br)c1OCC(=O)N(C)C	-175%	4µM*	7.3µM*	8.2µM*	28µM*	20µM*	3.7µM*	3.3µM*	21µM*	-29%
COc1cc2c(cc1OC)C(C)N(C(=O)c1cc3c(C)cc(C)cc3[nH]1)CC2 (centres undefined)	-29%	11µM*	16µM*	16µM*	?	?	16µM*	15µM*	?	51%
CCOc1ccc(NC(=O)C2CCCN(c3ccc(Sc4ccc(C)cc4)nn3)C2)cc1 (centres undefined)	-3%	-26%	-21%	-14%	i	14%	.	.	.	.
O=C(C1CCC(=O)N(C2CCCCCC2)C1)N1CCN(c2ccccc2Cl)CC1 (centres undefined)	-86%	7.1µM*	21µM*	?	i	.	-29%	-20%	?	0%
COC(=O)CCCC(=O)NCC1(N(C)Cc2ccccc2)Cc2ccccc2C1	2%	27%	?	3%	i	-14%	.	.	.	.
COc1ccc(N2CCN(c3cc(C(=O)NC4CCCCC4)ncn3)CC2)cc1OC	-71%	-13%	?	?	i	-19%	.	.	.	.
c1ccc(OCCOCCN2CCOCC2)cc1	-6%	-6%	-5%	-34%	i	-6%	.	.	.	.
COc1ccc(NC(=O)N(C)C[C@H]2Oc3c(NC(=O)c4nc5ccccc5s4)cccc3C(=O)N([C@@H](C)CO)C[C@H]2C)cc1	-6%	11µM*	?	?	.	?	?	-22%	18µM*	38%
COc1ccc(CCNC(=O)C2CCN(C(=O)c3cccc(Cl)c3)CC2)cc1OC	5%	9%	?	?	i	-6%	.	.	.	.
CCOc1ccccc1CNS(=O)(=O)c1ccc(-c2cnc(C3CC3)o2)cc1	-28%	10µM*	0.65µM*	0.82µM*	1.3µM*!	-9%	5.8µM*	?	8.2µM*	-10%
OC[C@@H]1CN(Cc2ccc3c(c2)OCO3)C[C@H](n2cnc3c(NCc4ccncc4)ncnc32)O1	-2%	0%	-12%	-18%	i	8%	.	.	.	.

Compound activity (PubChem)
